# Screening results as filed in PubChem BioAssay.
# An excerpt weighted towards active compounds, which were near 4.8% of everything screened.
# hgDAF-12 ag: H. glycines DAF-12 receptor agonists, primary screen, cell-based, luminescence, HEK293, GAL4 fusion, UAS-luciferase. HEK293 GAL4-hgDAF12 UAS-luciferase reporter, agonist luminescence; normalized to butyrate control. activation, % at 6.8 µM. actives 1.8% (n = 370,000). AID 687014, 2013;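 active = activation above a cutoff set at the mean of all screened compounds plus 3 SD, cut at about 10% in these data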;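 note: 0% = DMSO wells and 100% = sodium butyrate wells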
# NR1D1 modulator: modulators of Rev-erb alpha DNA binding, primary screen, biochemical, FITC-DNA, fluorescence polarization, uHTS; activity, % at 10 µM; Rev-erbα–FITC-DNA binding, 90 min; Nuclear receptor subfamily 1 group D member 1 (Homo sapiens), P20393; AID 1259318, 2017; actives 0.79% (n = 370,000);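 active = activity above about 14%, limit read from the data; passing the limit was not always enough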;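 note: 0% = DMSO wells with 35 nM protein and 100% = DMSO wells with 750 nM protein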
# ssDAF12 agonist: S. stercoralis DAF-12 nuclear receptor activators, primary screen, cell-based, luminescence, HEK293, GRIP1 co-expression, lit1-tk-luc; HEK293 ssDAF-12/GRIP1 lit1-tk-luc reporter; % of 3 µM dafachronic acid response; activation, % at 6.8 µM; actives 1% (n = 370,000); AID 652126, 2013;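 active = activation above the mean over all tested compounds plus 3 SD, cut at about 0.9% in these data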;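 note: 0% = DMSO-only wells and 100% = 3 µM delta7-dafachronic acid wells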
# hcDAF-12 act: H. contortus DAF-12 nuclear receptor activators, primary screen, cell-based, luminescence, HEK293, lit1-tk-luc reporter; HEK293 hcDAF-12 lit1-tk-luc reporter; 0% DMSO, 100% Δ7-dafachronic acid; activation, % at 6.8 µM; actives 1.4% (n = 370,000); AID 652067, 2013;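 active = activation above the mean of all tested compounds plus 3 SD, cut at about 5.5% in these data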;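 note: 100% = response to 3 µM Δ7-dafachronic acid high control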
# DAX1 inh-1: DAX1 (NR0B1) inhibitors on StAR promoter, primary screen, cell-based, luminescence, SF-1 (NR5A1), full-length DAX-1; HEK293T StAR-luciferase reporter, SF-1/DAX-1 repression relief; inhibition, % at 6.8 µM; actives 1.1% (n = 370,000); AID 652010, 2013;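 active = inhibition above the mean over all tested compounds plus 3 SD, cut at about 3.6% in these data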;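 note: 0% = DAX-1 cells with DMSO and 100% = cells lacking DAX-1 with DMSO; higher inhibition means more luminescence from relief of DAX-1 repression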
# DAX1 inh-2: DAX1 (NR0B1) inhibitors, primary screen, cell-based, HEK293, Gal4-DAX1, luciferase luminescence | HEK293 Gal4-DAX1 luciferase reporter | inhibition, % at 6.75 µM | actives 0.99% (n = 340,000);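 active = inhibition above the mean over all tested compounds plus 3 SD, cut at about 4.2% in these data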;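 note: 0% = DAX1-transfected cells with DMSO and 100% = empty-vector control cells with DMSO; inhibition shows as a rise in luminescence from relieved DAX1 repression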
# Target sequence (P51843 207-470 limits assumed): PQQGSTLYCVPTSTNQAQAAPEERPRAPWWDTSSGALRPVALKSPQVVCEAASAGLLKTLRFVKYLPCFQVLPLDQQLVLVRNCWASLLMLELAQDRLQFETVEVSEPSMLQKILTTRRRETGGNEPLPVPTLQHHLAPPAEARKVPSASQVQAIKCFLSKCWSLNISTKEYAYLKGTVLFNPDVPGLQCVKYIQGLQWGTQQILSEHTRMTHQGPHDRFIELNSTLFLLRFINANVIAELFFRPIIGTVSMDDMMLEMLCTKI
# LXR ag: LXR agonists, Gal4 luciferase reporter, confirmation, counter-screen for hcDAF-12 agonist project, cell-based, luminescence, HEK293, H. contortus campaign; shares compounds with hcDAF-12 act; HEK293 Gal4-LXR tk-luc reporter, 24 h; normalized: DMSO 0%, positive control 100%; activation, % at 6.8 µM; 3,400 tested, under 10 active;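 active = mean percent activation of the reporter above a cutoff set as the average over tested compounds plus their standard deviation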
# hcDAF12 conf: H. contortus DAF-12 receptor agonists, confirmation, cell-based, luminescence, HEK293, lit1-tk-luc, triplicate; shares compounds with hcDAF-12 act; HEK293 hcDAF-12 lit1-tk-luc reporter; % of Δ7-dafachronic acid response; activation, % at 6.8 µM; actives 61% (n = 3,400);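 active = mean activation across triplicate tests above the threshold derived from the earlier primary screen, cut at about 5.5% in these data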;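 note: 0% = DMSO only wells and 100% = 3 µM Δ7-dafachronic acid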
# * = called active by the depositor; . = no result given.
SMILES,hgDAF-12 ag,NR1D1 modulator,ssDAF12 agonist,hcDAF-12 act,DAX1 inh-1,DAX1 inh-2,LXR ag,hcDAF12 conf
CCC(C)[C@H](NC(=O)N1CC(=O)Nc2ccccc21)C(=O)N[C@H](Cc1c[nH]c2ccccc12)C(=O)O (stereo not given in full),0,3,0,8.0*,0,1,0,3
Cc1ccc2[nH]c(-c3ccccc3)cc(=O)c2c1,5,-1,3.5*,13*,3,1,1,5
COc1ccc2c(c1)CN1C(=O)N(C3CCCC3)S(=O)(=O)CC21 (stereo not given),4,-4,0,3,1,.,.,.
Cc1cccc(Nc2nnc(SC/C(O)=C(\C#N)c3nc4ccccc4[nH]3)s2)c1,0,-5,1.5*,7.2*,1,0,0,7.0*
CCN(CC)c1ccc(/C=N/N2C(=O)c3ccccc3C2=O)c(O)c1,2,-6,-1,6.6*,0,0,0,1
Cc1ccc(/C=C/c2nnc(-c3ccccc3)o2)cc1,9,-2,1.7*,7.3*,2,1,0,3
C(=C\c1ccco1)/c1nc2ccccc2[nH]1,9,-1,0,7.3*,2,-1,1,9.4*
C=CCO[C@H]1CN(C(=O)OC)[C@@H]2C[C@H]1Oc1ccccc12,2,-4,-1,1,1,.,.,.
Cc1ccc(C)c2nc(SCC(=O)Nc3ccc4c(c3)OCO4)c(C#N)cc12,2,-1,-1,-1,0,-1,.,.
CN1CCN(CCCNC(=O)Cn2nc(-c3ccccc3)ccc2=O)CC1,2,1,-2,8.5*,1,0,0,0
COCc1[nH]nc2c1C(c1ccccc1)NC2=O (stereo not given),-1,5,0,0,1,.,.,.
Cc1ccc(-c2cc(-c3nnc(SCC(=O)N4c5ccccc5Sc5ccccc54)n3N)[nH]n2)cc1,0,-1,-1,-3,-2,.,.,.
O=C(CSc1nc(-c2ccccc2)ns1)N1CCOCC1,4,-4,0,0,2,1,.,.
Cc1nnc(NC(=O)c2ccc(Br)cc2)s1,1,5,-1,0,0,1,.,.
CCCCNc1nnc(SCC(=O)c2c[nH]c3ccccc23)s1,-1,-5,0,12*,1,1,0,5
Cc1ccc(-c2noc(-c3ccccc3F)n2)cc1,12*,-6,2.1*,17*,3.7*,2,2,13*
CC(=O)N1CCC(C(=O)N2c3ccccc3N=C(c3ccc4c(c3)OCO4)C2C(=O)Nc2c(C)cccc2C)CC1 (stereo not given),7,-2,1,3,1,.,.,.
CC(C)CCNC(=O)C1CC(c2ccccc2[N+](=O)[O-])=NO1 (stereo not given),4,1,0,7.2*,0,2,0,4
